In the supplement of paper PMC11732987, “Enantioselective OTUD7B fragment discovery through chemoproteomics screening and high-throughput optimisation” (Communications Chemistry, 2025):

Key:
Experiment in all cases: log2 ratio of Biotin-Ahx-Ub-VS probe labelling (fragment/DMSO); higher = less target engagement (more negative = stronger competition), active = hit call of the paper (q ≤ 0.05, log2 ratio ≤ -1)
Conditions in all cases: compound concentration: 200 uM; treatment time: 3 h
OTUD6B = biological target: T1, OTUD6B (UniProt Q8N6M0)
T1 sequence (whole entry): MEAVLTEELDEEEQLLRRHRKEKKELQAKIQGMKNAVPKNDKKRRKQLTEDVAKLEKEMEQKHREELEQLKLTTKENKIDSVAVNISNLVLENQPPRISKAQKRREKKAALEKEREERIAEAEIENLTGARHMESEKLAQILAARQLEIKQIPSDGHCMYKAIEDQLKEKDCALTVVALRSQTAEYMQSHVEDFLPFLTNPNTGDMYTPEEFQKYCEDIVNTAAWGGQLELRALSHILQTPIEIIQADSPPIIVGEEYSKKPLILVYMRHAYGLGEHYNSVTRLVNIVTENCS
How it was run: (§1)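 Global-median-normalised Spectronaut label-free quantities were compared by unpaired t-test, and values are average log2 ratios of fragment over vehicle. Only proteins with ≥2 unique peptides were used. HEK293T lysate (495 µg per sample) was treated in triplicate with fragment at 200 µM or vehicle for 3 h and then with Biotin-Ahx-Ub-VS at 0.5 µM final for 1 h. Labelled DUBs were then NeutrAvidin-enriched, digested with LysC and trypsin, and run by diaPASEF LC-MS/MS.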

OTUD7B = biological target: T2, OTUD7B (UniProt Q6GQQ9)
T2 sequence (whole entry): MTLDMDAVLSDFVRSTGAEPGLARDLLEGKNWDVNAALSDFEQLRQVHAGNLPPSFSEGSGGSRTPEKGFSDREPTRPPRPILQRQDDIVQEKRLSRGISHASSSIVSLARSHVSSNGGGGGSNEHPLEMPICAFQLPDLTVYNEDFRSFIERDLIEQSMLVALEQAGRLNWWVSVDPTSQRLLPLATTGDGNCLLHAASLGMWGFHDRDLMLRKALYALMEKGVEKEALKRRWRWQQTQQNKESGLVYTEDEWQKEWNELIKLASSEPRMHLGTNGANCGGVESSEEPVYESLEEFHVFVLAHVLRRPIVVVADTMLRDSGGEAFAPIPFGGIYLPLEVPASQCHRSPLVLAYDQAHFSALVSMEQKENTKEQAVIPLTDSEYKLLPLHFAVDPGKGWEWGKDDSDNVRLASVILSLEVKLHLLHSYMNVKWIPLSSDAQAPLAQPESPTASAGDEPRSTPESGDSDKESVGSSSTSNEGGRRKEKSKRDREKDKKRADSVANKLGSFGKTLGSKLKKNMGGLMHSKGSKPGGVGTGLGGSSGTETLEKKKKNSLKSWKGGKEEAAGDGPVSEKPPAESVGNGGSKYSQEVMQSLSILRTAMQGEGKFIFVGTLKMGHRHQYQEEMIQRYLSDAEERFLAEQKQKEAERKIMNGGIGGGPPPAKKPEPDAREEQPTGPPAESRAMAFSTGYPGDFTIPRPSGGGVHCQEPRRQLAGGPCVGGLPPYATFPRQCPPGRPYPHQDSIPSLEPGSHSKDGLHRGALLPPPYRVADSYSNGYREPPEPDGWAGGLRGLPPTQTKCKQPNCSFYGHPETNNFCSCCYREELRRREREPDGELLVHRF
How it was run: as §1

PRPF8 = PRPF8 (UniProt Q6P2Q9)
How it was run: as §1

PSMD7 = biological target: T3, PSMD7 (UniProt P51665)
T3 sequence (whole entry): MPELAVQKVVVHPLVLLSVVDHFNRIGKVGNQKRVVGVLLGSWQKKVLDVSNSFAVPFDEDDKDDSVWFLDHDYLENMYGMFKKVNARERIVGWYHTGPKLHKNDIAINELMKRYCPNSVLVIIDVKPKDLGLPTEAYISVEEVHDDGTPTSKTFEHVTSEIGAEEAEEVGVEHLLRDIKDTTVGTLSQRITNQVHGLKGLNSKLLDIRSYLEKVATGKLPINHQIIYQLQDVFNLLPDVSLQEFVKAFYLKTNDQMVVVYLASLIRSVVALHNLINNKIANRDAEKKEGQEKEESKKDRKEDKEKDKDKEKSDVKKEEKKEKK
How it was run: as §1

UCHL1 = UCHL1 (UniProt P09936)
How it was run: as §1

UCHL3 = biological target: T4, UCHL3 (UniProt P15374)
T4 sequence (whole entry): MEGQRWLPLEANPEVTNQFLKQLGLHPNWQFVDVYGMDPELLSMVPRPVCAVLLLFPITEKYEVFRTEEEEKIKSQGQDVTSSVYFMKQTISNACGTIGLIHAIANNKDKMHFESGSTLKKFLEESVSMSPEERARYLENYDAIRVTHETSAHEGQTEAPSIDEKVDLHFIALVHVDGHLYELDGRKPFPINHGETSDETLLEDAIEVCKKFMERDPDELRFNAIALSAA
How it was run: as §1

UCHL5 = biological target: T5, UCHL5 (UniProt Q9Y5K5)
T5 sequence (whole entry): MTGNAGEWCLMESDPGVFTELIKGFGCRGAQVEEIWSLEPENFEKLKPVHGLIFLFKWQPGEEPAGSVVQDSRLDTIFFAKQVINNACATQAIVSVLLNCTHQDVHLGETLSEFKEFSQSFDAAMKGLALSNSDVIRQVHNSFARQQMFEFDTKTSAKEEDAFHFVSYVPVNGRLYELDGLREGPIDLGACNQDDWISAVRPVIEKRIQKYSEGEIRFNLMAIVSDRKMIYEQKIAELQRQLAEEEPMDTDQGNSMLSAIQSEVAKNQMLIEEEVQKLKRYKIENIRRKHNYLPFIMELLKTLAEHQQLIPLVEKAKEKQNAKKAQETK
How it was run: as §1

USP10 = USP10 (UniProt Q14694)
How it was run: as §1

USP15 = biological target: T6, USP15 (UniProt Q9Y4E8)
T6 sequence (whole entry): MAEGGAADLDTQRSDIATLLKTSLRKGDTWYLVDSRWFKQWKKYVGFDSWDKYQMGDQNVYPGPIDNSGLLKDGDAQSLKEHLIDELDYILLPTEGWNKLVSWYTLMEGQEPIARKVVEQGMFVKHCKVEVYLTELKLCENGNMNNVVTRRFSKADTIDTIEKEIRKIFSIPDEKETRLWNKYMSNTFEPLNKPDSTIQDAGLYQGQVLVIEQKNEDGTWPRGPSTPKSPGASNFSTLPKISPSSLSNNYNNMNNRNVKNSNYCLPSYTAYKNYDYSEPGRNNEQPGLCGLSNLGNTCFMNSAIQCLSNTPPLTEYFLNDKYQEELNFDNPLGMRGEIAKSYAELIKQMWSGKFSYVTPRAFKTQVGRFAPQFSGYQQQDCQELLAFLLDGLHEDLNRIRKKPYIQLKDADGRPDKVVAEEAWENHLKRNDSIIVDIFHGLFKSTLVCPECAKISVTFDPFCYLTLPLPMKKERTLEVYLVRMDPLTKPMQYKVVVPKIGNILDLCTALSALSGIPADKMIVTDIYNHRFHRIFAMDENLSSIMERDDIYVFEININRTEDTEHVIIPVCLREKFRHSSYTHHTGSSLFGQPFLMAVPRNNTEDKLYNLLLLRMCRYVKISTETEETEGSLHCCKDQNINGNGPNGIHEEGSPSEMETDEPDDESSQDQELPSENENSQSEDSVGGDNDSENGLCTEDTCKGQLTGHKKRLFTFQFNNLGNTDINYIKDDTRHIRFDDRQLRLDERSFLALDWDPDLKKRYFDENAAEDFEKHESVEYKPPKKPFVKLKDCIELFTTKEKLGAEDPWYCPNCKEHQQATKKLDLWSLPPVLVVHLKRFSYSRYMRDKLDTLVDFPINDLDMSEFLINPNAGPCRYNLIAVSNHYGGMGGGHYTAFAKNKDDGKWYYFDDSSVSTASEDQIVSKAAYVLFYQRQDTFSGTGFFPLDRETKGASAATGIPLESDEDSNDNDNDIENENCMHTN
How it was run: as §1

Measured: log2 ratio of Biotin-Ahx-Ub-VS probe labelling

Sequence of UCHL1 (P09936 whole entry, looked up): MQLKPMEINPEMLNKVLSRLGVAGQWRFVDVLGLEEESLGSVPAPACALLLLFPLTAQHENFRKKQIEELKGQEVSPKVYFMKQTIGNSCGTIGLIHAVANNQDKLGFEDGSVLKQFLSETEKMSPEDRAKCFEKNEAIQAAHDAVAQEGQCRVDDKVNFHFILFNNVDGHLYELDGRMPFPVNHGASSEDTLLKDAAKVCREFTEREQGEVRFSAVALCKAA
Sequence of USP10 (Q14694 whole entry): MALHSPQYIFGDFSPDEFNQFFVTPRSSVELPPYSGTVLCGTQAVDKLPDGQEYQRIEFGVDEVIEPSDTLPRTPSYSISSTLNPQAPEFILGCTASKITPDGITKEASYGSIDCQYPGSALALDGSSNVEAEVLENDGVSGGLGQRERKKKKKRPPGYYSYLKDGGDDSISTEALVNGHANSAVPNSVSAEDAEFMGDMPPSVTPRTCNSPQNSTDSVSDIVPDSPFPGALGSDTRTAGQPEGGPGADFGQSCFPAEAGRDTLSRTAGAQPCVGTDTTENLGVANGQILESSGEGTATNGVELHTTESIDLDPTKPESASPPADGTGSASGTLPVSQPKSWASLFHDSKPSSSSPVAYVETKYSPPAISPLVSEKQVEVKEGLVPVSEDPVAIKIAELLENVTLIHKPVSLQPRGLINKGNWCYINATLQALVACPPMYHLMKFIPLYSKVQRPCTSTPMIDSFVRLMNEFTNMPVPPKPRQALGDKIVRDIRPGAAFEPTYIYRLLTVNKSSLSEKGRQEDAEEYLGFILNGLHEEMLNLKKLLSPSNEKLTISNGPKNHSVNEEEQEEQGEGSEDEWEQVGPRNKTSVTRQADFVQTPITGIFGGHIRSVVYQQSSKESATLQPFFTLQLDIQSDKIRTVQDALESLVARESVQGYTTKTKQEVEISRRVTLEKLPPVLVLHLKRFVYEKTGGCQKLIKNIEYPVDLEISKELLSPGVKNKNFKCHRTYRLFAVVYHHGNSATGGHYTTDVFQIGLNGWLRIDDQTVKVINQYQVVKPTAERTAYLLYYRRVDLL

O=C(CCl)N1CC=C(c2c[nH]c3ccccc23)CC1
inactive: OTUD6B -0.33 | OTUD7B -0.605 | PRPF8 0.0222 | PSMD7 0.00731 | UCHL3 0.00279 | UCHL5 -0.387 | USP10 -0.299
active: UCHL1 -1.12 | USP15 -1.46
